In PubChem BioAssay (EPA / NIEHS):
Several values for one entry are separate records, joined by “and”; a condition that tells them apart may be missing. Equal values may be shown once. Inconclusive results are not listed. A structure can be active in one record and inactive in another. Activity calls are given as the source filed them. How the source made its calls: active means hit-call score of the fitted dose curve at least 0.9, where 1 is the maximum; inconclusive means response in the unintended direction; inactive means score below 0.9.

Experiment: ACEA_ER_AUC_viability: ACEA Biosciences xCELLigence Real-Time Cell Analysis on Estrogen Receptor Agonism for Viability (AID 2283782);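 further: continuous compound exposure with impedance area under curve over 80 h; hit means loss of impedance signal meaning reduced cell growth or viability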
How it was run: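 T-47D human breast cells in phenol red-free RPMI1640 with 10% charcoal-stripped FBS were dosed with an 8-point 1:4 dilution series from 100 uM top final concentration, in duplicate. Impedance-based growth was followed for 80 h; AUC analysed versus DMSO.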
In the case of `OCC(O)CO`, the outcome is reported as “inactive”. In the case of `CCCCCCCCCC[N+](C)(C)CCCCCCCCCC`, the AC50 is reported as 5.4 µM (active). For `CCC(C)(c1ccc(O)cc1)c1ccc(O)cc1`, the AC50 was 87.5 µM (active) [middle of 4 runs]. With `Cc1cc2c3c(c1)C(c1ccccc1)=N[C@@H](NC(=O)c1ccncc1)C(=O)N3CC2` the outcome was “inactive”. For `Cc1ccccc1CO[C@@H]1C[C@@]2(C(C)C)CC[C@]1(C)O2`, the AC50 was 74.9 µM (active). In the case of `O=S(=O)(O)C(F)(F)C(F)(F)C(F)(F)C(F)(F)C(F)(F)C(F)(F)F`, the outcome is reported as “inactive”. With `N#Cc1ccc(N(CC(N)=O)CC(F)(F)F)cc1C(F)(F)F` the outcome was “inactive”. In the case of `CCCCCCCCCc1ccc(O)cc1`, the AC50 is reported as 21.8 µM (active) and 25.4 µM (active) and 28.8 µM (active). In the case of `Nc1ccc(-c2ccc(N)cc2)cc1`, the outcome is reported as “inactive”. With `CCC(=O)O[C@H]1CC[C@H]2[C@@H]3CCC4=CC(=O)CC[C@]4(C)[C@H]3CC[C@]12C` the AC50 was 92.4 µM (active) and 88.5 µM (active). In the case of `Cc1cccc(C)c1N`, the outcome is reported as “inactive”. In the case of `CN(C)c1nc(=O)n(C2CCCCC2)c(=O)n1C`, the outcome is reported as “inactive”. For `O=S(=O)(O)C(F)(F)C(F)(F)C(F)(F)C(F)(F)F`, the outcome was “inactive”. In the case of `CC(c1ccc(O)cc1)(c1ccc(O)cc1)c1ccc(O)cc1`, the AC50 is reported as 88.3 µM (active). In the case of `O=C(O)C(F)(F)C(F)(F)C(F)(F)C(F)(F)C(F)(F)F`, the outcome is reported as “inactive”. With `Cc1ccccc1[N+](=O)[O-]` the outcome was “inactive”. With `Sc1ccccc1` the outcome was “inactive”. In the case of `COc1ccc(O)c(C(C)(C)C)c1`, the AC50 is reported as 64.6 µM (active). In the case of `Cc1ccc(O)c(C)c1`, the outcome is reported as “inactive”. With `ClC1=C(Cl)[C@]2(Cl)[C@@H]3[C@@H](Cl)[C@H]4O[C@H]4[C@@H]3C1(Cl)C2(Cl)Cl` the AC50 was 73 µM (active). For `O=C(O)C(F)(F)C(F)(F)C(F)(F)C(F)(F)C(F)(F)C(F)(F)C(F)(F)C(F)(F)F`, the AC50 was 122 µM (active) and the outcome was “inactive”. For `CCOC(=O)C(O)(c1ccc(Cl)cc1)c1ccc(Cl)cc1`, the AC50 was 81.3 µM (active). For `Clc1ccc(Cl)cc1`, the outcome was “inactive”. With `O=C(NC(=O)c1cc(F)c(F)cc1Cl)Nc1cc(F)ccc1N1CCC(C(=O)O)CC1` the outcome was “inactive”. With `O=C(O)C(F)(F)C(F)(F)C(F)(F)C(F)(F)C(F)(F)C(F)(F)C(F)(F)C(F)(F)C(F)(F)F` the AC50 was 78.6 µM (active) and 125 µM (active). For `CCOP(=S)(OCC)SCSC(C)(C)C`, the AC50 was 92.7 µM (active). For `Oc1c(Cl)c(Cl)c(Cl)c(Cl)c1Cl`, the AC50 was 77.9 µM (active) and the outcome was “inactive”.
